About 79,000 compounds went through this panel and 15% of them were active in at least one assay; those are over-represented in the sample as a whole. Calls of active or inactive are those of the source. Cut-off read from the data, not from the text of the source: active = growth inhibition above about 70%; inactive = the rest.
Legend:
[1] = NCI Yeast Anticancer Drug Screen. Data for the rad50 strain (AID 155);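 note: 0% = growth of vehicle-only cultures of the same strain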; conditions: S. cerevisiae rad50 strain growth inhibition; at 50.0 µM; active compounds read high
Method in brief: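 DNA repair mutant yeast, compound exposure, growth read-out; inhibition is taken relative to vehicle.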

[2] = NCI Yeast Anticancer Drug Screen. Data for the mec2-1 strain (AID 157); conditions: S. cerevisiae mec2-1 strain, at 50.0 µM, active compounds read high
Method in brief: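 Test agents were screened against the mec2-1 yeast strain, with defined DNA repair or cell cycle alteration. Growth was scored as inhibition against vehicle-only controls.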

[3] = NCI Yeast Anticancer Drug Screen. Data for the sgs1 mgt1 strain (AID 161);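 note: 0% = growth of cultures given vehicle only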; conditions: S. cerevisiae sgs1 mgt1 strain, at 50.0 µM, active compounds read high
Method in brief: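 Test agents were incubated with a DNA-repair-mutant yeast strain. Growth was then read and compared against vehicle-treated controls.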

[4] = NCI Yeast Anticancer Drug Screen. Data for the cln2 rad14 strain (AID 165);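 note: 0% = growth equal to vehicle treated cultures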; conditions: S. cerevisiae cln2 rad14 strain, at 50.0 µM, active compounds read high
Method in brief: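 Growth of compound-exposed yeast (cln2 rad14 genotype) measured and expressed as inhibition relative to vehicle.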

[5] = NCI Yeast Anticancer Drug Screen. Data for the bub3 strain (AID 167); conditions: S. cerevisiae bub3 mutant strain, at 50.0 µM, active compounds read high
Method in brief: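 In this screen, a yeast mutant lacking normal mitotic checkpoint function is challenged with compound. Relative growth versus vehicle gives the inhibition value.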

[6] = NCI Yeast Anticancer Drug Screen. Data for the mlh1 rad18 strain (AID 175); conditions: S. cerevisiae mlh1 rad18 strain growth inhibition; at 50.0 µM; active compounds read high
Method in brief: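 In this whole-cell yeast screen, a strain with altered DNA damage repair is challenged with compound, and its growth is measured against matched vehicle-treated controls.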

Measured: growth inhibition

O=S(=O)(NC1CCC(CC2CCCCC2)CC1)c1ccccc1 (stereo not drawn)
active: [1] 81% | [5] 88.4% | [6] 82.5%
inactive: [2] 42% | [3] 47.5% | [4] 40%

C/C(=N\NC(=S)N1CCN(c2ncccn2)CC1)c1ccccn1
inactive: [1] -2.4% | [2] -7.1% | [3] -6.8% | [4] -21.8% | [5] 9.35% | [6] 4.2%

Cc1nc(C)c(N2CCN(CN)CC2)c(=O)[nH]1
inactive: [1] -45.2% | [2] -32.8% | [3] -48% | [4] 30.6% | [5] 14.3% | [6] -72.3%

C=CCOC(=O)CCC(CCC(=O)OCC=C)C(C)=O
inactive: [1] -25.4% | [2] -19.4% | [3] 0.55% | [4] -9.6% | [5] 4.1% | [6] -11.5%

CCOc1ccc(NC(C)=O)c([N+](=O)[O-])c1
inactive: [1] -7.05% | [2] -1.25% | [3] 21% | [4] 9.45% | [5] -3.35% | [6] 2.55%

CCCC1=C(CC)C(C(=O)Nc2c(C)cccc2C)=NC(S)N1 (stereo not drawn)
inactive: [1] -11.8% | [2] -15.6% | [3] 0.65% | [4] 14.5% | [5] 1.15% | [6] -19.1%

COC(=O)c1ccc(/C=C2\Oc3ccccc3C2=O)cc1
inactive: [1] -54.1% | [2] -62.2% | [3] -39% | [4] -8.5% | [5] -22.9% | [6] -44.5%

CSc1ccccc1C1CCCCCC1O (stereo not drawn)
inactive: [1] 11% | [2] 12.8% | [3] 5.65% | [4] 12.8% | [5] -30.6% | [6] 10.1%

CCCCN(CCCC)C1=Nc2ccccc2-n2c(nnc2C(=O)OCC)C1
inactive: [1] 24.4% | [2] 44.5% | [3] 22.9% | [4] 15.2% | [5] 52% | [6] 50.4%

CN(C)Cc1ccccc1C(=C(c1ccccc1)c1ccccc1)c1ccccc1
inactive: [1] -15.1% | [2] -4.65% | [3] -8% | [4] -23.6% | [5] -0.8% | [6] -10.9%

NC(=O)c1ncn(C2OC(CO)C(O)C2O)c1NC=O (stereo not drawn)
inactive: [1] 1.95% | [2] -3.9% | [3] -2.25% | [4] 7.6% | [5] 9.85% | [6] 17.9%

O=C1CCNC/C1=C\c1ccccc1
inactive: [1] 6.25% | [2] -14.3% | [3] 8.9% | [4] 13.4% | [5] -19.2% | [6] 6.55%

COc1ccc2c(c1)-c1c3c(cc4ccnc(c14)C2=O)OCO3
active: [1] 91.7% | [2] 93% | [3] 93.4% | [4] 91.5% | [5] 92% | [6] 91.8%

N#CC(c1cnc2ccccc2n1)c1cccc2ccccc12 (stereo not drawn)
inactive: [1] -0.3% | [2] 5.9% | [3] 1% | [4] -5.75% | [5] -5.3% | [6] 13%

FS(F)(F)(F)(F)c1cccc(NC(=S)SCc2ccc3c(c2)OCO3)c1
active: [1] 97.6% | [2] 99% | [3] 98.8% | [4] 99.3% | [5] 98.8% | [6] 98.3%

CCCCCCCCCC(CCCCCCCC(=O)O)NC(C)=O (stereo not drawn)
inactive: [1] 32.3% | [2] 16.6% | [3] 7.45% | [4] 32.5% | [5] -18.1% | [6] 1.05%

CNC(=S)/C(C(C)=O)=C(\C)Nc1ccccc1
inactive: [1] -0.95% | [2] -5.55% | [3] -8.05% | [4] -32.1% | [5] -14.6% | [6] 15.2%

CC(C)(c1ccccc1)C(C)(C)c1nc(-c2ccccc2)cc(-c2ccccc2)n1
inactive: [1] -23.4% | [2] 4.95% | [3] -4.65% | [4] -95% | [5] -0.95% | [6] -11.8%

COC(=O)c1nc(N)nc(C(=O)OC)c1C(=O)C(C)(C)C
inactive: [1] -11.1% | [2] -10.8% | [3] -25.9% | [4] -23.6% | [5] -41.6% | [6] -28.8%

CC1(C)[C@@H]2C[C@H]1C(Cc1ccccc1C[C@H]1c3cc(-c4ccccn4)ncc3[C@H]3C[C@@H]1C3(C)C)c1cc(-c3ccccn3)ncc12 (stereo partly drawn)
inactive: [1] 43.3% | [2] 39.3% | [3] 10.4% | [4] 24.4% | [5] 12.2% | [6] -32.4%

COc1ccc(NCC(=O)Nn2c(-c3ccccc3)nc3ccccc3c2=O)cc1
inactive: [1] -37% | [2] -48.2% | [3] 4% | [4] 0.4% | [5] 4.15% | [6] -18.4%

O=C(N/C(=C\c1ccc([N+](=O)[O-])cc1)c1nc2ccccc2[nH]1)c1ccccc1
inactive: [1] 29.1% | [2] 6.55% | [3] 8.35% | [4] -37.9% | [5] 17.9% | [6] 23.8%

OCC(O)CS (stereo not drawn)
inactive: [1] -15.2% | [2] 0.1% | [3] -4.8% | [4] 36.1% | [5] -4.5% | [6] -15.5%

C(=Nc1cccc2ccccc12)Nc1cccc2ccccc12
inactive: [1] -10.9% | [2] -38.7% | [3] -5.8% | [4] -6.7% | [5] -48.8% | [6] 1.25%

C(=Nc1ccc2c(c1)Cc1ccccc1-2)c1ccccn1
inactive: [1] 61.8% | [2] -35.5% | [3] 24.3% | [4] 16.9% | [5] -22.8% | [6] 49.4%

CCC(O)C(O)(c1ccccc1)c1ccccc1 (stereo not drawn)
inactive: [1] 4.05% | [2] 8% | [3] -8.8% | [4] -2.75% | [5] -1.2% | [6] -6.7%

CN(C)c1ccc(/C=c2\sc3nnc(Cc4ccccc4)n3c2=O)cc1
inactive: [1] -7.8% | [2] -13.6% | [3] -0.25% | [4] 11.1% | [5] 11.1% | [6] 1.35%

CC1=CC(=O)N(NC(N)=O)C1=O
inactive: [1] -11.4% | [2] -2.9% | [3] -9.5% | [4] -27.9% | [5] -16.4% | [6] 2.15%

CCc1onc(-c2noc(CC)c2C)c1C
inactive: [1] -5.35% | [2] 6.5% | [3] 0.25% | [4] -9.35% | [5] -1.5% | [6] 12.3%

O=C1c2ccccc2C(=O)C2CC(c3ccccc3)=CCC12 (stereo not drawn)
inactive: [1] 10.6% | [2] 10.1% | [3] -5.8% | [4] -35.6% | [5] 52.9% | [6] 0.9%

CNC(=O)N(Cl)c1ccc(Cl)cc1
inactive: [1] 5.45% | [2] 12.9% | [3] 1.9% | [4] -26.6% | [5] 7.45% | [6] -0.25%

CNC(=O)N(C)COC
inactive: [1] -2.65% | [2] -10.9% | [3] 2.55% | [4] -0.7% | [5] -40.8% | [6] -5.1%

C=C(CO)CC(CC(=C)CCS(=O)(=O)c1ccccc1)S(=O)(=O)c1ccccc1 (stereo not drawn)
inactive: [1] 8.55% | [2] 1.75% | [3] -0.9% | [4] 8.85% | [5] 7.35% | [6] -5.75%

CN(C)N=Nc1ccc(Cl)cc1C(=O)O
inactive: [1] 14.8% | [2] 12.3% | [3] 20.7% | [4] 2.2% | [5] 17.9% | [6] 41%

CCCCCCCCCCCCCCCCCCNC(=O)Nc1cc(C(C)C)ccc1C
inactive: [1] -13.3% | [2] -22.1% | [3] -14.8% | [4] -47.1% | [5] -2.7% | [6] -30.6%

NC(=O)C(F)(F)C(F)(F)C(N)=O
inactive: [1] -28.1% | [2] -16.8% | [3] -15% | [4] -51.6% | [5] 3.25% | [6] -1.9%

CC1=C(C(=O)NCc2ccccc2)C(/C=C/c2ccccc2)C(C(=O)NCc2ccccc2)=C(C)N1
inactive: [1] 46% | [2] 16.1% | [3] 23.7% | [4] -22.1% | [5] 4.55% | [6] 34.3%

COc1cc2c(cc1OC)C(=O)/C(=C/c1ccc([N+](=O)[O-])cc1)CC2
inactive: [1] -50.2% | [2] -56.5% | [3] -11.9% | [4] -38.2% | [5] -28% | [6] -33.9%
